Hits are enriched below; roughly 3.5% of the tested compounds scored in any of these assays.
Mtb UGM inh – inhibitors of M. tuberculosis UDP-galactopyranose mutase; P9WIQ1; purified UGM, fluorescence polarization probe displacement; inhibition, % at 10 µM; 0.06% of 320,000 active; AID 504406; in the data active = inhibition above about 10%, passing the limit was not always enough
Rv3671c protease – inhibits the M. tuberculosis serine protease Rv3671c | inhibition, % at 5.96 µM | 0.048% of 320,000 active | P9WHR9; in the data active = inhibition above about 38%;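 note: extracellular domain of Rv3671c used as enzyme; 0% = enzyme with DMSO and 100% = no enzyme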
Target sequence (P9WHR9 whole entry, looked up, the tested form may be a part): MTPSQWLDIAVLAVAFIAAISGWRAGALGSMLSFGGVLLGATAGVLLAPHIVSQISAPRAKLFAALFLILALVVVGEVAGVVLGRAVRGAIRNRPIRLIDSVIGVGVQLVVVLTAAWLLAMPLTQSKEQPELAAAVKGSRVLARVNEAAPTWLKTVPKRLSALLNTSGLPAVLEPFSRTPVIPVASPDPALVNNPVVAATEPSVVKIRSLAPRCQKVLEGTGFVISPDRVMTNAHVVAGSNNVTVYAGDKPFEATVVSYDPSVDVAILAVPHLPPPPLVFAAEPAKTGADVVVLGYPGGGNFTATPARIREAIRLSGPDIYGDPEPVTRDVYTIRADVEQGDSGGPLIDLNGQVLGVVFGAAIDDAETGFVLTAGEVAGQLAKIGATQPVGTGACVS
Mtb FBA inh – Mtb fructose-bisphosphate aldolase inhibition | inhibition, % at 1 µM | purified M. tuberculosis FBA, fluorescence read-out | AID 588726 | P9WQA3 | 2.3% of 360,000 active; in the data active = inhibition above about 27%;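 note: 0% = vehicle and 100% = reference inhibitor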
GDH-TPI counter – GDH-TPI coupled enzyme inhibition counter-screen; GDH-TPI coupled enzyme counterscreen, NADH absorbance; inhibition, % at 4.8 µM; 1.2% of 360,000 active; in the data active = inhibition above about 30%;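 note: 0% = DMSO wells and 100% = wells lacking the enzyme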
Numbers without * were called inactive; . = not tested or not shown; + = active, no number.

SMILES	Mtb UGM inh	Rv3671c protease	Mtb FBA inh	GDH-TPI counter
Cc1cc(C)nc(N/N=C/c2ccco2)n1	1	-3	-2	31*
Cc1c(CCC(=O)O)c(=O)oc2cc3oc4c(c3cc12)CCCC4	0	5	5	11
O=Cc1ccc(OC(=O)C2CC(=O)N(c3ccc(F)cc3)C2)cc1 (centres undefined)	0	-6	-1	31*
O=c1c2[nH]c3ccccc3c2ncn1CCN1CCCCC1	-3	-4	7	-8
N#Cc1ccc(CN2CCN(C(=O)c3ccc(S(=O)(=O)N4CCCCCC4)cc3)CC2)cc1	-1	1	-2	6
COC(=O)C1=CN(C)C=C(C(=O)OC)C1c1ccccc1Cl	-3	5	199*	19
Oc1cccc2ccc(/C=C/c3cccs3)nc12	3	-3	-2	31*
Cc1cc(=O)oc(C)c1C(=O)NCCCN1CCN(c2ccc(F)cc2)CC1	-4	4	-2	40*
COC(=O)Cc1c(C)c2ccc(OCC(=O)N3CCOCC3)cc2oc1=O	-2	10	123*	26
COc1ccc(/C=N/Nc2cc(C)nc(N3CCOCC3)n2)cc1	-4	2	0	33*
Cc1noc(C)c1NC(=O)Nc1ccc2c(c1)C(=O)N([C@H](C)CO)C[C@H](C)[C@H](CN(C)C)O2	3	-3	-1	-16
N#C/C(=C\C=C\c1ccccc1)c1nc(-c2ccc3c(c2)OCO3)cs1	20*	1	2	14
Cc1ccc(NC(=O)C2CCN(C(=O)c3ccco3)CC2)cc1C	1	-1	2	5
N#Cc1nc(-c2ccc(OCc3ccc(Cl)cc3)cc2)oc1N1CCOCC1	-1	6	-1	3
CC(/C=C/c1ccc2c(c1)OCO2)=N\NC(=O)C(O)c1ccccc1 (centres undefined)	-2	13	-1	28
CCCCc1cc(=O)oc2c(C)c(OCC(=O)NCC3CCC(C(=O)O)CC3)ccc12 (centres undefined)	-1	4	21	15
CCOC(=O)C1=NN(c2ccc(OC)cc2)C2C(=O)N(c3ccccc3OC)C(=O)C12 (centres undefined)	-1	12	-2	12
CC(C)c1ccc(NC(=O)c2ccc(-c3ccnn3C)c3ccoc23)cc1	.	.	-2	8
COc1ccc(-c2ccc3c(c2)CN(C(=O)C(C)(C)C)Cc2cnnn2-3)cc1	.	.	140*	.
COCCCNC(=O)c1c(N)n(Cc2ccco2)c2nc3ccccc3nc12	1	-8	118*	15
CC(C)C(=O)Nc1ccc(Nc2ccccc2)cc1	0	18	0	10
COC(=O)c1cc(C)nc2c1c(C)nn2-c1ccccc1	-1	3	2	15
Cc1c(OC(C(=O)O)c2ccccc2)ccc2c1oc(=O)c1ccccc12 (centres undefined)	-1	1	139*	24
Cc1ccc(C)c(OCCC(=O)OCC(=O)NCc2ccc(F)cc2)c1	2	-2	-2	2
CNc1nc2sc3c(c2c(=O)n1C)CC(C)(C)SC3	1	1	185*	8
SMILES	Mtb UGM inh	Rv3671c protease	Mtb FBA inh	GDH-TPI counter
Cc1ccc(S(=O)(=O)c2c(C)cc(C)[nH]c2=O)c(C)c1	0	8	4	11
CC(Sc1nnc(C2CC2)n1C1CC1)C(=O)Nc1ccccc1C#N (centres undefined)	-5	3	-1	-11
CN1c2ccccc2C(O)=C(C(=S)Nc2ccccc2)S1(=O)=O	-2	-13	-5	31*
COc1ccc(/C=N/Nc2cc(C)nc(-n3nc(C)cc3C)n2)c(OC)c1	-3	-6	0	37*
Fc1cccc(Cc2noc(CN3CCC(c4ccncc4)CC3)n2)c1	0	-3	2	5
CCc1cc(C(=O)N(C)CC(=O)Nc2c(Cl)cccc2Cl)sc1C	3	8	1	2
Brc1ccc(/C=N/c2nc3ccccc3n2CCN2CCOCC2)cc1	17*	11	3	-4
COc1cccc(C(=O)OCC(=O)NCCCc2ccccc2)c1	0	-6	2	-7
C=CCn1c(O)c(N=NC(=S)Nc2ccc(OC)c(Cl)c2)c2ccccc21	2	7	0	46*
Cc1cc(=O)oc2c3c(cc(OCC(=O)NCC4CCC(C(=O)O)CC4)c12)OC(C)(C)CC3 (centres undefined)	-1	0	+	17
COc1ccc(CCNC(=O)COC(=O)c2ccccn2)cc1	0	-1	-2	15
Cc1c(Cc2ccccc2)c(=O)oc2cc(OCC(=O)N3CCC(C(N)=O)CC3)ccc12	1	-1	124*	16
CNc1cncc(-c2ccc(OC)cc2)n1	.	.	172*	19
Cc1c(C(=O)NC2CCOC2)oc2c(F)cccc12 (centres undefined)	-2	-8	-1	2
COc1cc(/C=C2/C(=O)N(c3ccc([N+](=O)[O-])cc3)N=C2N2CCOCC2)ccc1O	2	-182	-7	39*
COc1ccc(-n2ncc3c2CC(C)(C)CC3NC(=O)c2cn[nH]c2)cc1 (centres undefined)	0	.	3	4
Cc1cc(C(=O)N/N=C/c2c(C)[nH]c3ccccc23)n[nH]1	4	0	-1	56*
COc1cc2nc(N3CCN(C(=O)OCc4ccccc4)[C@H](C(=O)NC(C)(C)C)C3)nc(N)c2cc1OC	3	2	89*	20
CS(=O)(=O)Nc1ccccc1-c1ccc2nccn2c1	.	.	1	4
C#CCn1cc(/C=N/NC(=O)c2cc3ccccc3o2)c2ccccc21	5	11	4	32*
Cn1c(=O)c2cc(NC(=O)Cc3ccccc3F)ccc2n1-c1ccc(C(C)(C)C)cc1	.	.	27	11
COc1ccccc1S(=O)(=O)N(C)C[C@H]1Oc2cc(C#CCC3CCCC3)ccc2S(=O)(=O)N([C@H](C)CO)C[C@H]1C	.	.	1	12
COc1ccc(-c2coc3c(C(=O)NCc4ccco4)cccc23)c(C)c1	.	.	-1	0
COC(=O)Cc1c(C)c2cc(Cl)c(OC(=O)c3ccco3)cc2oc1=O	4	4	+	2
CC1=Nc2ccccc2/C1=C\c1nc(-c2ccc(C(F)(F)F)cc2)oc1O	12*	5	1	5
SMILES	Mtb UGM inh	Rv3671c protease	Mtb FBA inh	GDH-TPI counter
CC(C)c1cccc(-c2csc(C(O)c3cccc(Cl)c3)n2)c1 (centres undefined)	.	.	-4	10
Cc1cc(CCNC=O)c(C)c2c1oc1ccccc12	.	.	2	-7
O=S(=O)(c1cnc(Cl)c(Br)c1)N1CCN(c2ncccn2)CC1	1	-3	0	0
CCOc1cc(/C=C2\SC(=S)N(C(C(=O)O)c3ccccc3)C2=O)ccc1O (centres undefined)	-11	-64	-18	38*
O=C(O)c1ccc(/C=N/Nc2nc3ccccc3[nH]2)cc1	0	1	2	75*
COCCCNC(=O)C1CCN(S(=O)(=O)c2c(C)noc2/C=C\c2ccc(OC)cc2)CC1	0	-8	-1	39*
COc1ccc(CN(C)C[C@H]2OCc3cnnn3CCCC(=O)N([C@H](C)CO)C[C@@H]2C)cc1	.	.	-2	8
CCOC(=O)C1CCCN(C(=O)c2cn(C)c3ccc(S(=O)(=O)N4CCCC4)cc3c2=O)C1 (centres undefined)	-2	-2	2	21
C/C(=N\Nc1ncc(Cl)cc1Cl)c1ccc(C#N)cc1	0	6	-1	46*
COc1cc(OC)cc(-c2sc3ccc(OC)cc3c2C#CCO)c1	4	-28	8	1
Nc1nccnc1C(=O)OCC(=O)C12CC3CC(CC(C3)C1)C2	-3	1	127*	8

Assay outcomes (PubChem BioAssay)
